Results as given in PubChem BioAssay (EPA / NIEHS).
The source made the active and inactive calls. How the source made its calls: active means hit-call score of the fitted dose curve at least 0.9, where 1 is the maximum; inactive means score below 0.9.

Legend:
[1] = APR_HepG2_NuclearSize_72hr: Apredica 72-hour HepG2 Assay for Nuclear Size (AID 2282925); settings: high-content imaging, actives raise or lower the signal
Procedure, shortened: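 HepG2 cells were exposed to compounds at ten concentrations from 0.39 to 200 uM (duplicate, 0.5% DMSO final) for 72 hr. After fixation in 3.7% formaldehyde, nuclei were stained with Hoechst 33342 (2 ug/mL) and imaged at 20x.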

[2] = ATG_CRE_CIS: Attagene CIS-FACTORIAL HepG2 Assay for human cAMP Responsive Element (CRE) binding protein 3 (AID 2282926); settings: HepG2 CRE cis-reporter, Attagene multiplexed mRNA; actives raise or lower the signal
Procedure, shortened: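 HepG2 cells transiently transfected with cis-element-driven multiple reporter transcription units; CRE reporter mRNA measured 24 h after dosing by RT-PCR, 6-FAM labelling, HpaI digestion and capillary electrophoresis. Bidirectional fit versus DMSO baseline.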

[3] = target: CCAAT/enhancer-binding protein beta (Homo sapiens) (UniProt P17676); experiment: ATG_C_EBP_CIS: Attagene CIS-FACTORIAL HepG2 Assay for human CCAAT/Enhancer Binding Protein (C/EBP) beta (AID 2282927); settings: HepG2 Attagene cis-factorial transcription factor reporter; actives raise or lower the signal
Chain of CCAAT/enhancer-binding protein beta (Homo sapiens) (P17676 whole entry, looked up): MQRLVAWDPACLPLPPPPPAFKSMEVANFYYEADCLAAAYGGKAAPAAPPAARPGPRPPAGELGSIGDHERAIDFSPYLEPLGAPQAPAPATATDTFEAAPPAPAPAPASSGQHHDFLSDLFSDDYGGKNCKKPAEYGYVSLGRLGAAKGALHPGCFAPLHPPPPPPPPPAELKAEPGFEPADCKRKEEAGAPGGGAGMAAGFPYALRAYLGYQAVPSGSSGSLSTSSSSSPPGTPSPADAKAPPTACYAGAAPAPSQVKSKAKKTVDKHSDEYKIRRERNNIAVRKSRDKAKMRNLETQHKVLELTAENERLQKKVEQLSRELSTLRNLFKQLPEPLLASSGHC
Procedure, shortened: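 Following a 24 h incubation with test chemical, transfected HepG2 cells yielded RNA whose reporter transcripts were quantified by RT-PCR and fluorescent capillary electrophoresis, with DMSO serving as baseline for bidirectional fitting.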

[4] = ATG_CMV_CIS: Attagene CIS-FACTORIAL HepG2 Assay for human CMV (Internal Marker) (AID 2282928); settings: HepG2 CMV promoter reporter, transcription factor profiling; actives raise or lower the signal;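 further: endpoint acts as a background internal control marker rather than a target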
Procedure, shortened: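 After transient transfection of HepG2 with reporter transcription units driven by cis-regulatory promoters, cells receive test chemical for 24 h. Labeled reporter amplicons, digested with HpaI, are sized and quantified by capillary electrophoresis against DMSO.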

[5] = ATG_DR4_LXR_CIS: Attagene CIS-FACTORIAL HepG2 Assay for human Liver X Receptor (LXR), DR4 submotif (AID 2282929); settings: HepG2 Attagene DR4 cis-reporter, mRNA transcription; actives raise or lower the signal
Procedure, shortened: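 Transiently transfected HepG2 liver cells; cis-regulated reporters; 24 h dosing. RT-PCR plus CE read-out of reporter mRNA. DMSO baseline, bidirectional curve fitting.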

[6] = target: Aryl hydrocarbon receptor (Homo sapiens) (UniProt P35869); experiment: ATG_Ahr_CIS: Attagene CIS-FACTORIAL HepG2 Assay for human Aryl Hydrocarbon Receptor (Ahr) (AID 2282930); settings: HepG2 AhR cis-factorial reporter transcription; actives raise or lower the signal
Chain of Aryl hydrocarbon receptor (Homo sapiens) (P35869 whole entry, looked up): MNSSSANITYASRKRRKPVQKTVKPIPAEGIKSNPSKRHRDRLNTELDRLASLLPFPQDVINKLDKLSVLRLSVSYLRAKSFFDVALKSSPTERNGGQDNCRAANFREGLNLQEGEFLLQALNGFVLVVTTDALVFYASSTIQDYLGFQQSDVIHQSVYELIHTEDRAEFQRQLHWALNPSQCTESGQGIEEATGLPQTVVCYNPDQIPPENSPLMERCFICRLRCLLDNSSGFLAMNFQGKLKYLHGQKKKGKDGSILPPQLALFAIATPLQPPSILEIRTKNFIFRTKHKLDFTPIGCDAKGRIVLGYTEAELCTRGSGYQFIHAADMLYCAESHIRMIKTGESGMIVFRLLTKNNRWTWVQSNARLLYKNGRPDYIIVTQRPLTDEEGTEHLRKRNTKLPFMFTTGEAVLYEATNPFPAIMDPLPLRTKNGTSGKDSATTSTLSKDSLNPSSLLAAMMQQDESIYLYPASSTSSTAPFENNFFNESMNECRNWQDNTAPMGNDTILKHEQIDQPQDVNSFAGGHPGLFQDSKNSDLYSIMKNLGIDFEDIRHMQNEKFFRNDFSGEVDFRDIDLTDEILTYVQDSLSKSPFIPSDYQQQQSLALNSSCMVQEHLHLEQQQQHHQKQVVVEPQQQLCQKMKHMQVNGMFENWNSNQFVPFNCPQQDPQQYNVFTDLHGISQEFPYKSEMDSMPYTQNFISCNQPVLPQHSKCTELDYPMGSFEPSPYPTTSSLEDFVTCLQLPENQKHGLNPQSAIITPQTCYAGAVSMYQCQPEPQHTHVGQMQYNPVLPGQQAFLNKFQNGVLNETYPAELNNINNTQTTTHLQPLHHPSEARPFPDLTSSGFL
Procedure, shortened: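 Values derive from bidirectional fitting against DMSO negative control. Underlying signal: cis-element reporter mRNA in transiently transfected HepG2, harvested 24 h post-dose and measured by RT-PCR plus capillary electrophoresis.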

[7] = ATG_AP_1_CIS: Attagene CIS-FACTORIAL HepG2 Assay for human Activator Protein 1 (AP-1) (AID 2282931); settings: HepG2 Attagene cis-factorial AP-1 reporter mRNA; actives raise or lower the signal
Procedure, shortened: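 We transfected HepG2 cells transiently with a set of cis-regulated reporter transcription units, dosed them for 24 h, and quantified reporter mRNA via RT-PCR and capillary electrophoresis, scoring gain or loss of signal relative to DMSO.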

[8] = ATG_AP_2_CIS: Attagene CIS-FACTORIAL HepG2 Assay for human Activator Protein 2 (AP-2) (AID 2282932); settings: HepG2 AP-2 cis-reporter, Attagene transcription factor profiling; actives raise or lower the signal
Procedure, shortened: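 Bidirectional curve fitting against DMSO was applied to reporter mRNA signals from HepG2 cells 24 h after dosing. Cis-promoter reporter units, transiently transfected, were read by RT-PCR plus capillary electrophoresis.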

[9] = ATG_BRE_CIS: Attagene CIS-FACTORIAL HepG2 Assay for human Bone Morphogenetic Protein (BMP) Response Element (BRE) (AID 2282933); settings: HepG2 BMP response element reporter, Attagene transcription factor profiling; actives raise or lower the signal
Procedure, shortened: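 Endogenous transcription factor activity read in transiently transfected HepG2 cells after 24 h chemical exposure. Bidirectional curve fitting against DMSO; readout is reporter transcript level by RT-PCR with capillary electrophoresis of labelled products.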

[10] = target: Retinoic acid receptor alpha (Homo sapiens) (UniProt P10276); experiment: ATG_DR5_RAR_CIS: Attagene CIS-FACTORIAL HepG2 Assay for human Retinoic Acid Receptor Alpha (RARE), DR5 submotif (AID 2282934); settings: HepG2 Attagene cis-factorial RARE DR5 reporter, mRNA; actives raise or lower the signal
Chain of Retinoic acid receptor alpha (Homo sapiens) (P10276 whole entry, looked up): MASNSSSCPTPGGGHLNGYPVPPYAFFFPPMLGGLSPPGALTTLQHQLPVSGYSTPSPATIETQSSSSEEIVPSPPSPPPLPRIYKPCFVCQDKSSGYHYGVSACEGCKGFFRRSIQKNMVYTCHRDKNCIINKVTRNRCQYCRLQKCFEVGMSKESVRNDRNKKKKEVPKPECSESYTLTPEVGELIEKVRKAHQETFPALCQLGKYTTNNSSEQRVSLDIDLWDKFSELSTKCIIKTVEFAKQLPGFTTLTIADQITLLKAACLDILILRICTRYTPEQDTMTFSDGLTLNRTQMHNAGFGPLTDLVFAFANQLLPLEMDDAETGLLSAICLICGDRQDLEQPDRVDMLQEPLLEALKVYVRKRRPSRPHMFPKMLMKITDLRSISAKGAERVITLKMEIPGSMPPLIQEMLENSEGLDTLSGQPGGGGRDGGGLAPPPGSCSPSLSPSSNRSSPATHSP
Procedure, shortened: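 Endpoint fitted in both directions relative to DMSO as negative control. It reflects DR5 cis-element reporter mRNA induction in transiently transfected HepG2 cells, measured 24 h after dosing through RT-PCR and fluorescent capillary electrophoresis.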

[11] = target: Transcription factor E2F1 (Homo sapiens) (UniProt Q01094); experiment: ATG_E2F_CIS: Attagene CIS-FACTORIAL HepG2 Assay for human E2F Transcription Factor 1 (AID 2282935); settings: HepG2 Attagene cis-reporter, E2F reporter RNA transcripts; actives raise or lower the signal
Chain of Transcription factor E2F1 (Homo sapiens) (Q01094 whole entry, looked up): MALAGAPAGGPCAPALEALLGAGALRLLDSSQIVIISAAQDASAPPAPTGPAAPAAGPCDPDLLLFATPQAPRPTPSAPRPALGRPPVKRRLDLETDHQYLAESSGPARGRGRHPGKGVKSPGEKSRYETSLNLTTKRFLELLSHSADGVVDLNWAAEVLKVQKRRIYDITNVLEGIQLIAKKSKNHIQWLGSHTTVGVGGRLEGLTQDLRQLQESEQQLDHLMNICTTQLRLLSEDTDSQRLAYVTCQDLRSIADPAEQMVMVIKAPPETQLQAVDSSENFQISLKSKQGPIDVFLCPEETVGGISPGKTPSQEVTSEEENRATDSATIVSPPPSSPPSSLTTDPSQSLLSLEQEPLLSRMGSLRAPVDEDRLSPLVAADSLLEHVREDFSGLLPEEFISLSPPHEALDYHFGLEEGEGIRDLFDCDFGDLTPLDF
Procedure, shortened: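 Multiplexed cis-reporter assay: HepG2, transient transfection, 24 h dosing, mRNA quantitation by labeled RT-PCR and CE.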

[12] = ATG_E_Box_CIS: Attagene CIS-FACTORIAL HepG2 Assay for human Enhancer Box (E-box) (AID 2282936); settings: HepG2 E-box cis-reporter transcription, actives raise or lower the signal
Procedure, shortened: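 Multiplexed CIS reporter system in transiently transfected HepG2 cells measures native transcription factor activity. Reporter RNA after 24 h exposure is profiled by RT-PCR-capillary electrophoresis.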

[13] = ATG_M_61_CIS: Attagene CIS-FACTORIAL HepG2 Assay for M61 Transcription Factor (Internal Marker) (AID 2282937); settings: HepG2 Attagene CIS-FACTORIAL M61 internal marker reporter; actives raise or lower the signal
Procedure, shortened: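 Multiplexed reporter mRNA assay, HepG2 human hepatoma cells, 24 h treatment. Signal: FAM-labelled, HpaI-digested RT-PCR fragments by CE. Fit: bidirectional, baseline DMSO.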

[14] = ATG_EGR_CIS: Attagene CIS-FACTORIAL HepG2 Assay for human Early Growth Response 1 (EGR1) (AID 2282938); settings: HepG2 Attagene CIS-FACTORIAL EGR reporter mRNA; actives raise or lower the signal
Procedure, shortened: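 Multiplexed cis-reporter system in human hepatoma HepG2 cells, transiently transfected. Cells are dosed for 24 h; reporter transcripts are amplified, fluorescently tagged and sized by capillary electrophoresis, with DMSO as negative control.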

[15] = ATG_M_19_CIS: Attagene CIS-FACTORIAL HepG2 Assay for M19 Transcription Factor (Internal Marker) (AID 2282939); settings: HepG2 Attagene CIS-FACTORIAL M19 internal marker reporter; actives raise or lower the signal
Procedure, shortened: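 Internal marker readout, fitted in both directions against DMSO, from HepG2 cells carrying transfected cis-element reporter constructs; RT-PCR and capillary electrophoresis of reporter mRNA after 24 h exposure.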

[16] = ATG_ERE_CIS: Attagene CIS-FACTORIAL HepG2 Assay for Estrogen Response Element (ERE) (AID 2282940); settings: HepG2 ERE cis-reporter, Attagene RNA transcript; actives raise or lower the signal
Procedure, shortened: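 After 24 h compound treatment, RNA from transfected HepG2 cells was reverse-transcribed, reporter cDNA PCR-amplified, FAM-labelled, HpaI-cut and resolved by capillary electrophoresis. ERE-driven cis reporter transcripts reflect endogenous factors; gain or loss scored against DMSO.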

[17] = ATG_Ets_CIS: Attagene CIS-FACTORIAL HepG2 Assay for human Erythroblast Transformation Specific (ETS) (AID 2282941); settings: HepG2 ETS cis-reporter transcription, actives raise or lower the signal
Procedure, shortened: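 Human HepG2 hepatoma cells were transiently transfected with promoter-driven reporter constructs and treated for 24 hours. Reporter transcripts were quantified by RT-PCR with fluorescent primer extension; bidirectional curve fitting used DMSO as reference.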

[18] = target: Hepatocyte nuclear factor 3-beta (Homo sapiens) (UniProt Q9Y261); experiment: ATG_FoxA2_CIS: Attagene CIS-FACTORIAL HepG2 Assay for human Forkhead box A2 (FOXA2) (AID 2282942); settings: HepG2 cis-reporter transcription factor activity, 24 h; actives raise or lower the signal
Chain of Hepatocyte nuclear factor 3-beta (Homo sapiens) (Q9Y261 whole entry, looked up): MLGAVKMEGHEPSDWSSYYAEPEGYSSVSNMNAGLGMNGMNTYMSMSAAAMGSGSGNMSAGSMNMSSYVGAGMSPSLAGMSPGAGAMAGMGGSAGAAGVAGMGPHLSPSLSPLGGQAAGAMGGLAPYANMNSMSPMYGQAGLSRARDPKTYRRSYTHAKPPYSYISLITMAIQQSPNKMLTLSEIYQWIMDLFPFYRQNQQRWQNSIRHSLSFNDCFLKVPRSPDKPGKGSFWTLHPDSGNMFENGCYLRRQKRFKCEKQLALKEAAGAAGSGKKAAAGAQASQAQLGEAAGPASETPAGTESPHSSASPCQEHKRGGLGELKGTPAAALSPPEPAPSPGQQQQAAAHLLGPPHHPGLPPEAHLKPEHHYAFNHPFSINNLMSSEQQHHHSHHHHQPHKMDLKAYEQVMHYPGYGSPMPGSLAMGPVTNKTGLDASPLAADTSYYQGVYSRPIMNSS
Procedure, shortened: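 Multiplexed cis-element reporter assay in transiently transfected HepG2. Twenty-four hours post-dosing, RNA was reverse-transcribed, amplified, FAM-labelled, HpaI-digested and separated by CE. Activity gain or loss relative to DMSO.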

[19] = ATG_FoxO_CIS: Attagene CIS-FACTORIAL HepG2 Assay for human Forkhead box O (FoxO) (AID 2282943); settings: HepG2 Attagene cis-reporter, FoxO element, mRNA; actives raise or lower the signal
Procedure, shortened: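 Values reflect reporter mRNA induction or loss in HepG2 cells 24 h post-dosing, fitted bidirectionally with DMSO as negative control and baseline. Detection used RT-PCR and fluorescence capillary electrophoresis.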

[20] = ATG_GATA_CIS: Attagene CIS-FACTORIAL HepG2 Assay for human GATA Binding Protein (AID 2282944); settings: HepG2 GATA cis-element reporter, Attagene multiplex mRNA; actives raise or lower the signal
Procedure, shortened: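 Reporter transcripts from a GATA cis-regulated unit, among multiplexed reporters in transfected HepG2 cells, were measured by RT-PCR with capillary electrophoresis after 24 h dosing. Induction or loss scored relative to DMSO.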

Measured: AC50

Cc1nc(C)nc(N2C[C@@H](C)N(c3ccnc([C@@H](C)O)n3)[C@@H](C)C2)n1
active: [7] 23.1 µM
inactive: all other assays above

CCCCCCCCCCCCCCCC
inactive: all assays above

NS(=O)(=O)c1cc2c(cc1Cl)NCNS2(=O)=O
not listed: [10]
inactive: all other assays above

Cc1ccc2ncccc2c1
inactive: all assays above

COc1cccc2c1C(=O)c1c(O)c3c(c(O)c1C2=O)C[C@@](O)(C(=O)CO)C[C@@H]3O[C@H]1C[C@H](N)[C@H](O)[C@H](C)O1
active: [5] 0.957 µM | [7] 2.15 µM | [8] 3.75 µM | [12] 1.85 µM | [14] 2.04 µM | [19] 0.543 µM
not listed: [4]
inactive: all other assays above

O=C(O)Cc1ccccc1Nc1c(Cl)cccc1Cl
active: [5] 68.7 µM | [6] 67.3 µM | [12] 176 µM
not listed: [10]
inactive: all other assays above

CC(=O)OC/C=C(\C)CCC=C(C)C
not listed: [4]
inactive: all other assays above

Cc1nc(-c2ccc3c(c2)CCN(CCC2CCC(NC(=O)/C=C/c4ccc(F)cc4)CC2)CC3)no1 (stereo not drawn)
not listed: [10]
inactive: all other assays above

COC(=O)c1ccc(O)cc1
active: [16] 67.4 µM
not listed: [4]
inactive: all other assays above

O=C(O)CCCCC(=O)O
active: [6] 72.5 µM
not listed: [10]
inactive: all other assays above

CNC(=O)[C@H]1O[C@@H](n2cnc3c(NCc4cc(Cl)ccc4OCc4cc(C)no4)ncnc32)[C@H](O)[C@@H]1N
not listed: [10]
inactive: all other assays above

CC=Cc1ccc(O)c(OC)c1
active: [6] 73.5 µM
not listed: [4]
inactive: all other assays above

COc1ccc(C)cc1N
active: [6] 100 µM
not listed: [4]
inactive: all other assays above

CCCCCCCCCCCC(=O)OC
not listed: [10]
inactive: all other assays above

Cc1ccc(Cl)cc1
not listed: [10]
inactive: all other assays above
